For test [1], the system named is MDA-MB-231. In words: cell viability relative to vehicle unstimulated control (fraction); higher = more viable cells. Particulars: pre-treatment time: 18 h then 24 h IFNg/TNF.
Test [2] relates to MDA-MB-231. The test can be described thus: kynurenine production, fold change vs DMSO IFNg/TNF control; higher = more kynurenine produced (less inhibition). Particulars: pre-treatment time: 18 h then 24 h IFNg/TNF. The procedure, abridged: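 In 96-well plates, MDA-MB-231 cells (7 × 10^4/well) were given 24 h to settle, pre-treated for 18 h with each natural product in 0.1% DMSO, and stimulated for 24 h with IFNγ (1 U/ml) and TNF (6.25 ng/ml) at 37°C. Supernatants were processed with trichloroacetic acid and p-dimethylaminobenzaldehyde and read at 492 nm against 0–100 μM standards. In the first screening round, kynurenine production, as fold change over same-plate cytokine-stimulated vehicle wells, was averaged over duplicate plates.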

The record followed here is the supplement of paper PMC13094657.

Molecules are shown by their SMILES. Where a name gives a salt, the structure may show the parent alone. ± gives the standard deviation of the averaged measurements.
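For cell viability relative to vehicle unstimulated control in this document: viability of the cells left after supernatant collection, read with Deep Blue dye added for 4 h, as absorbance at 570 nm minus 600 nm.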

As for `CC(C)=CCC[C@](C)(O)[C@H]1CC[C@]2(C)[C@@H]1[C@H](O)C[C@@H]1[C@@]3(C)CC[C@H](O)C(C)(C)[C@@H]3[C@@H](O[C@@H]3O[C@H](CO)[C@@H](O)[C@H](O)[C@H]3O)C[C@]12C` [Ginsenoside Rh1] (compound dose: 10 uM), in the test with MDA-MB-231 [1], the cell viability was 0.999 ± 0.025. The kynurenine production in the test with MDA-MB-231 [2] stood at 0.852 ± 0.15.

In the case of `O=C(O)c1ccc(=O)[nH]c1` [6-hydroxypyridine-3-carboxylic acid] (compound dose: 10 uM), the cell viability in the test on MDA-MB-231 [1] stood at 0.99 ± 0.039. Moreover, the kynurenine production in the test on MDA-MB-231 [2] amounted to 0.821 ± 0.09.

Turning to `CN1C2CCC1CC(O)C2` (stereo not drawn) [Tropine] (compound dose: 10 uM), the cell viability in the test with MDA-MB-231 [1] came to 0.938 ± 0.13. For the same compound, in the test on MDA-MB-231 [2], the kynurenine production stood at 0.902 ± 0.2.

With `C[C@@H]1CC[C@@]2(OC1)O[C@H]1C[C@H]3[C@@H]4CC=C5C[C@@H](O[C@@H]6O[C@H](CO)[C@@H](O[C@@H]7O[C@@H](C)[C@H](O[C@@H]8O[C@@H](C)[C@H](O)[C@@H](O)[C@H]8O)[C@@H](O)[C@H]7O)[C@H](O)[C@H]6O[C@@H]6O[C@@H](C)[C@H](O)[C@@H](O)[C@H]6O)CC[C@]5(C)[C@H]4CC[C@]3(C)[C@H]1[C@@H]2C` [Formosanin C] (compound dose: 10 uM), the cell viability in the test with MDA-MB-231 [1] was -0.00547 ± 0.0077. Also, the kynurenine production in the test on MDA-MB-231 [2] worked out at 0.125 ± 0.075.

For `CC(C)C1=CC(=O)[C@@](C)(C2[C@H](O)C[C@@]3(C)[C@@H]4CC=C5[C@@H](CC[C@@H](OC6OCC(O)C(O)C6OC6OC(C)C(O)C(O)C6O)C5(C)C)[C@]4(C)C(=O)C[C@]23C)O1` (stereo partly drawn) [Picfeltarraenin IA] (compound dose: 10 uM), the cell viability in the test on MDA-MB-231 [1] came out at 0.9887 ± 0.0091. Further, the kynurenine production in the test on MDA-MB-231 [2] amounted to 0.901 ± 0.11.

On to `C=C(CO)C(=O)O[C@H]1CC(=C)[C@@H]2C[C@H](O)C(=C)[C@@H]2[C@H]2OC(=O)C(=C)[C@@H]21` [Cynaropicrin] (compound dose: 10 uM), for which the cell viability in the test on MDA-MB-231 [1] came out at 0.69 ± 0.16. The kynurenine production in the test on MDA-MB-231 [2] was 0.0672 ± 0.056.

Regarding `C[C@]1(C(=O)O)CCC[C@]2(C)c3cc(O)ccc3CC[C@@H]12` [Podocarpic acid] (compound dose: 10 uM), in the test on MDA-MB-231 [1], the cell viability stood at 0.946 ± 0.07. Moreover, the kynurenine production in the test on MDA-MB-231 [2] worked out at 0.852 ± 0.12.

Take `COc1cc(C2OCC3C(c4cc(OC)c(O[C@@H]5O[C@H](CO)[C@@H](O)[C@H](O)[C@H]5O)c(OC)c4)OCC23)cc(OC)c1O[C@H]1O[C@@H](CO)[C@H](O)[C@@H](O)[C@@H]1O` (stereo partly drawn) [Eleutheroside E] (compound dose: 10 uM): in the test with MDA-MB-231 [1], the cell viability stood at 0.947 ± 0.033. For the same compound, the kynurenine production in the test with MDA-MB-231 [2] stood at 0.784 ± 0.071.

`CC(C)(O)/C=C/C(=O)[C@](C)(O)[C@H]1[C@H](O)C[C@@]2(C)[C@@H]3CC=C4[C@@H](C[C@H](O)C(=O)C4(C)C)[C@]3(C)C(=O)C[C@]12C` [Cucurbitacin D] (compound dose: 10 uM): the cell viability in the test on MDA-MB-231 [1] worked out at 0.55 ± 0.022. For the same compound, in the test on MDA-MB-231 [2], the kynurenine production stood at 0.326 ± 0.083.

For the compound `CC(C)[C@]12CC(=O)[C@H](C)[C@H]1C2` [α-Thujone] (compound dose: 10 uM), the cell viability in the test with MDA-MB-231 [1] was 1.05 ± 0.058. For the same compound, the kynurenine production in the test with MDA-MB-231 [2] is 0.947 ± 0.21.

Regarding `CCCCCCCCCCCCCC(=O)O[C@@H]1[C@@H](C)[C@@]2(O)[C@@H](C=C(CO)C[C@]3(O)C(=O)C(C)=C[C@@H]23)[C@@H]2C(C)(C)[C@]12OC(C)=O` [Phorbol 12-Myristate 13-Acetate] (compound dose: 10 uM), the cell viability in the test with MDA-MB-231 [1] was determined as 1.09 ± 0.038. Moreover, in the test on MDA-MB-231 [2], the kynurenine production was 1.01 ± 0.21.

Take `O=C(O)c1ccc(=O)[nH]c1` [6-hydroxynicotinic acid] (compound dose: 10 uM): in the test with MDA-MB-231 [1], the cell viability came out at 0.951 ± 0.036. Further, the kynurenine production in the test on MDA-MB-231 [2] was 0.973 ± 0.098.

With `COc1cc2c(cc1OC)-c1c3c(cc4c1[C@H](C2)N(C)CC4)OCO3` [Dicentrine] (compound dose: 10 uM), the cell viability in the test on MDA-MB-231 [1] was found to be 0.83 ± 0.043. In addition, the kynurenine production in the test on MDA-MB-231 [2] amounted to 0.432 ± 0.0093.

For `CN1[C@@H]2CC[C@H]1C[C@@H](OC(=O)C(CO)c1ccccc1)C2` (stereo partly drawn) [Atropine sulfate] (compound dose: 10 uM), in the test with MDA-MB-231 [1], the cell viability was 0.996 ± 0.016. For the same compound, the kynurenine production in the test with MDA-MB-231 [2] worked out at 0.795 ± 0.044.

Consider `CC(=O)OC[C@]12[C@H](OC(C)=O)[C@H](OC(C)=O)[C@@H]3[C@@H](OC(C)=O)[C@@]14O[C@@]3(C)COC(=O)c1cccnc1CCC(C)C(=O)O[C@@H]([C@H](OC(=O)c1ccco1)[C@@H]2OC(C)=O)[C@]4(C)O` (stereo partly drawn) [Wilforgine] (compound dose: 10 uM), for which the cell viability with MDA-MB-231 [1] was 1.02 ± 0.14. Besides, the kynurenine production in the test with MDA-MB-231 [2] amounted to 1.04 ± 0.077.

For the compound `C[C@@H]1C(=O)O[C@H]2[C@H](O)[C@@]34O[C@@H]5OC(=O)[C@H](O)[C@@]56[C@H](C(C)(C)C)[C@H](O)C(OC3=O)[C@]64[C@@]12O` (stereo partly drawn) [Ginkgolide C] (compound dose: 10 uM), the cell viability in the test with MDA-MB-231 [1] is 0.9704 ± 0.0066. In addition, the kynurenine production in the test on MDA-MB-231 [2] was 0.947 ± 0.088.

In the case of `C/C=C(/C)C(=O)O[C@H]1C(C)=C[C@]23C(=O)[C@@H](C=C(C)[C@@H](O)[C@]12O)[C@H]1[C@@H](C[C@H]3C)C1(C)C` [20-Deoxyingenol 3-angelate] (compound dose: 10 uM), the cell viability with MDA-MB-231 [1] stood at 1.04 ± 0.05. In addition, the kynurenine production in the test on MDA-MB-231 [2] was 0.8582 ± 0.0053.

For `COc1cc2c3c(c1OC)-c1ccccc1C[C@H]3N(C)CC2` [Nuciferine] (compound dose: 10 uM), the cell viability with MDA-MB-231 [1] came out at 1.05 ± 0.051. Also, the kynurenine production in the test on MDA-MB-231 [2] turned out to be 1.1 ± 0.08.

For `CN[C@H]1CCc2cc(OC)c(OC)c(OC)c2-c2ccc(OC)c(=O)cc21` [Demecolcine (colcemid)] (compound dose: 10 uM), the cell viability with MDA-MB-231 [1] was determined as 0.847 ± 0.13. Also, in the test with MDA-MB-231 [2], the kynurenine production is 0.486 ± 0.099.
